Drawing on PubChem BioAssay, this text covers composite z-score for 35 molecules.

This assay is described as follows: probe aLefty1 binding on compound microarray – biochemical, small-molecule microarray, 635/667 nm fluorescence, primary screen (AID 1153).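 Note: score merges spot fluorescence with signal-to-noise ratio from the scanned slide images.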 Particulars: higher = more signal.
With `COc1cc2c(cc1O)C(C1CC1)N(Cc1cc3c(cc1Br)OCO3)CC2` (stereo not given), the composite z-score was -0.263.

`C=C(CCCC)C(=O)CC[C@H](OC(C)=O)c1cccc(OCCO)c1` showed a composite z-score of -0.263.

Turning to `C=CC[C@]1(C(=O)N2CCCCC2)N=C(c2ccc(OCCCO)cc2)O[C@H]1c1ccccc1`, the composite z-score turned out to be 0.629.

As to `COCCOC(=O)N1C(=O)[C@@]2(c3cc(C#CCCO)ccc31)[C@H](C(=O)N1CCN(c3ncccn3)CC1)[C@H]1C(=O)O[C@H](c3ccccc3)[C@H](c3ccccc3)N1[C@@H]2c1ccccc1OCCO`, the composite z-score was 0.157.

In turn, `COCCOC(=O)N1C(=O)[C@@]2(c3cc(C#CCCO)ccc31)[C@H](C(=O)N1CCc3cc(OC)c(OC)cc3C1)[C@H]1C(=O)O[C@H](c3ccccc3)[C@H](c3ccccc3)N1[C@@H]2c1ccc(O)cc1` came in with a composite z-score of 0.88.

In turn, `CCCCN1CC=CC23O[C@@H]4/C=C\CCC(C)OC(=O)C4[C@H]2C(=O)N(CCCCCO)[C@@H]3C1=O` (stereo not given in full) displayed a composite z-score of -0.147.

`C=CCN1C(=O)[C@@]2(O[C@@H](CCO)[C@H]([Si](C)(C)c3ccc(OC)cc3)[C@H]2C)c2cc(NC(=O)c3ccc(OC)cc3)ccc21` registered a composite z-score of -0.147.

`CC(=O)n1cc(C(O)C2C=CC3C(=O)N(C)C(=O)C3N2Nc2ccccc2)c2ccccc21` (stereo not given): the composite z-score was 0.384.

Molecule `Cc1ccc(C(C)CC(O)C2C=CC3C(=O)N(c4ccccc4)C(=O)C3N2Nc2ccc([N+](=O)[O-])cc2)o1` (stereo not given) registered a composite z-score of 0.218.

`[N-]=[N+]=NCc1ccccc1[C@H]1OC(c2ccc(OCCCO)cc2)=N[C@@]1(Cc1ccccc1)C(=O)NCc1ccccc1` gave a composite z-score of 0.22.

Turning to `COc1ccc([Si](C)(C)[C@@H]2[C@@H](CCO)O[C@]3(C(=O)N(Cc4ccc(N5C(=O)COc6ccccc65)cc4)c4ccccc43)[C@H]2C)cc1`, the composite z-score came to 0.165.

Turning to `CN(C)CCCNC(=O)[C@@]1(C)c2ccccc2C(=O)N(Cc2cc(F)cc(C(F)(F)F)c2)[C@H]1c1ccc(CO)cc1`, the composite z-score came out at 0.0391.

As for `C=C(COC)/C(=C/C[C@@H](OC(C)=O)c1ccc(OCCO)cc1)c1cc(C(=O)OC)ccc1OC`, the composite z-score is 0.139.

As to `CCCC[C@@H]1C[C@H]1[C@@H](NC(=O)c1ccco1)c1ccc(Cl)cc1`, the composite z-score came to 0.485.

Regarding `CC1CC/C=C\[C@H]2OC34C=CCN(Cn5nnc6ccccc65)C(=O)[C@H]3N(C(CO)C(C)C)C(=O)[C@@H]4C2C(=O)O1` (stereo not given in full), the composite z-score was 0.0956.

`[N-]=[N+]=Nc1ccccc1[C@H]1OC(c2ccc(OCCCO)cc2)=N[C@@]1(Cc1ccccc1)C(=O)O` registered a composite z-score of 0.346.

With `O=C1C2C=CC(C(O)C(c3ccccc3)c3ccccc3)N(n3cnnc3)C2C(=O)N1Cc1ccccc1` (stereo not given), the composite z-score was 0.169.

`CN1C(=O)C2C=CC(C(O)Cc3ccccc3)N(Nc3ccccc3)C2C1=O` (stereo not given) registered a composite z-score of -0.0501.

Turning to `NC(=O)[C@@H]1[C@H]2C(=O)O[C@H](c3ccccc3)[C@H](c3ccccc3)N2[C@H](c2ccc(O)cc2)[C@@]12C(=O)Nc1ccc(C#CC3(O)CCCCCC3)cc12`, the composite z-score was -0.0544.

As for `COCCOC(=O)N1C(=O)[C@@]2(c3cc(C#Cc4ccc(OC)cc4)ccc31)[C@H](C(=O)N1CCCCCCC1)[C@H]1C(=O)O[C@H](c3ccccc3)[C@H](c3ccccc3)N1[C@@H]2c1ccc(OCCO)cc1`, the composite z-score came to 2.36.

In turn, `CCOC(=O)C[C@H]1[C@H](OC(=O)Cc2ccc3c(c2)OCO3)[C@@H](NC(=O)c2ccc(-c3ccccc3)cc2)c2cc(OCCCO)ccc2N1C(=O)Cc1ccc(OC)cc1` showed a composite z-score of 0.123.

As to `O=C1[C@H]2C=C(Br)[C@H](C[C@@H]2c2ccccc2)[C@@]12CO2`, the composite z-score worked out at 0.0041.

`CCOC(=O)[C@H]1C/C=C/C[C@H](C(=O)OCC)C(=O)O[C@H]2[C@@H](OC)O[C@H](CO)[C@@H](OC(=O)Nc3ccc(C#N)cc3)[C@@H]2OC1=O` gave a composite z-score of -0.364.

Take `COC(=O)C(CC#Cc1ccc2c(c1)[C@]1(C(=O)N2)[C@H](c2ccc(O)cc2)N2[C@H](c3ccccc3)[C@H](c3ccccc3)OC(=O)[C@H]2[C@@H]1C(=O)Nc1nc2ccccc2s1)C(=O)OC`: the composite z-score was 0.506.

In the case of `COc1ccc(C(O)C2C=CC3C(=O)NC(=O)C3N2Nc2ccccn2)cc1` (stereo not given), the composite z-score came to 0.0622.

`C#CCN(CC1=CCCCC1)[C@H](c1ccccc1Br)[C@@H](O)Cc1ccccc1` returned a composite z-score of -0.0547.

In the case of `CC(C)OC(=O)C=C1C[C@@H](c2ccccc2C(F)(F)F)O[C@@H](c2ccccc2C(F)(F)F)O1`, the composite z-score is -0.0011.

`COCCCNC(=O)[C@@]1(Cc2ccccc2N=[N+]=[N-])N=C(c2ccc(OCCCO)cc2)O[C@H]1c1ccccc1N=[N+]=[N-]`: the composite z-score came out at 0.302.

For the molecule `O=C1C2C=CC(C(O)C3CCCCC3)N(Nc3ccc([N+](=O)[O-])cc3)C2C(=O)N1c1ccccc1` (stereo not given), the composite z-score was determined as 0.455.

In the case of `COCC(=C=CC[C@@H](O)c1ccccc1OCCO)C[C@@H](O)c1cc(Cl)cc(Cl)c1O`, the composite z-score worked out at 0.086.

`O=C1c2ccccc2[C@](Cc2ccccc2I)(C(=O)NC2CC2)[C@H](c2ccc(CO)cc2)N1Cc1ccccc1` yielded a composite z-score of 0.284.

With `CCOC(=O)C[C@H]1[C@H](OC(=O)Cc2ccc3c(c2)OCO3)[C@@H](NC(=O)c2ccc3ccccc3c2)c2cc(OCCCO)ccc2N1C(=O)c1ccccc1`, the composite z-score came to 0.0479.

In turn, `C=CCNC(=O)[C@H]1[C@@H]2C(=O)O[C@@H](c3ccccc3)[C@@H](c3ccccc3)N2[C@@H](c2ccc(OCCO)cc2)[C@]12C(=O)N(C(=O)OCCOC)c1ccccc12` showed a composite z-score of 0.378.

`CCOC(=O)C[C@H]1[C@H](OC(=O)Cc2ccc3c(c2)OCO3)[C@@H](NC(=O)c2ccc(-c3ccccc3)cc2)c2cc(OCCCO)ccc2N1C(=O)c1ccc2ccccc2n1` showed a composite z-score of -0.0536.

Consider `C=CCN1C(=O)[C@]2(O[C@H](CCO)[C@@H]([Si](C)(C)c3ccc(OC)cc3)[C@@H]2C)c2cc(N3C(=O)c4cccc5cccc3c45)ccc21`, for which the composite z-score worked out at 0.178.
